From PubChem BioAssay AID1986 (Sanford-Burnham Center for Chemical Genomics, 2009)
About 890 (0.31%) of roughly 290,000 compounds were called active. No stated cut-off is given here; in the data, active means inhibition mostly above about 52% (no sharp cut-off); inactive means mostly below about 76%. For the sample, actives were picked, then their nearest neighbours and some compounds at random.

Assay: cell-free HIV fusion peptide-binding blockers – biochemical, uHTS, fluorescence dequenching, primary screen (AID 1986)
Conditions: 30 min, stronger effect = higher value

Row | Compound | inhibition (at 20 µM) | inhibition (measured here: repeat confirmation average inhibition, at 18.6 µM)
1 | COc1cc2ccccc2cc1C(=O)NC(=S)Nc1ccc(C(=O)O)cc1 | 53.8% (inactive) | 2.1%
2 | Cc1ccc(CN2CCC(n3nccc3NC(=O)C3CCOC3)CC2)cc1C (stereo not drawn) | -0.8% (inactive) | –
3 | CCN(CC(=O)Nc1c(F)cccc1F)C(=O)c1ccccc1F | 0.4% (inactive) | –
4 | COc1ccccc1-c1ccc(/C=C2/C=C(C)OC2=O)o1 | 48.6% (inactive) | –
5 | Cc1ccc(C(=O)NC(C(=O)Nc2cccc(S(N)(=O)=O)c2)C(C)C)cc1 (stereo not drawn) | -1.6% (inactive) | –
6 | CCOC(=O)c1c(NC(=O)CSc2ncn[nH]2)sc(C(=O)NC)c1C | -0.5% (inactive) | –
7 | O=C(O)CCc1cc(I)c(Oc2ccc(O)c(I)c2)c(I)c1 | 75.1% (active) | –
8 | CCSc1nnc(-c2sc3nnc(-c4ccccc4)c(-c4ccccc4)c3c2N)o1 | 98.4% (active) | –
9 | c1ccc(CCn2nnnc2CN2CCc3ccccc32)cc1 | 1.1% (inactive) | –
10 | O=C(C[n+]1cccc2ccccc21)c1ccccc1 | 11.8% (inactive) | –
11 | O=C1c2cccc3c(N4CCCCC4)ccc(c23)C(=O)N1c1ccc(O)cc1 | 146% (inactive) | –
12 | O=S(=O)(O)c1cc(O)c2c(O)c(N=Nc3cc(Cl)ccc3O)c(S(=O)(=O)O)cc2c1 | 55.7% (active) | –
13 | O=C(N=c1ccn(-c2nc3ccccc3nc2NS(=O)(=O)c2ccc(Cl)cc2)cc1)c1cccs1 | 19.3% (inactive) | –
14 | N/C(=N\OC(=O)COc1ccc(Cl)cc1Cl)c1cccnc1 | 1.4% (inactive) | –
15 | Cc1cccc(NC(=O)CC2Nc3cccc4cccc(c34)NC2=O)c1 (stereo not drawn) | -5.8% (inactive) | –
16 | CCOC(=O)C1=C(O)/C(=C/c2cc(OC)c(O)c(OC)c2)SC1=Nc1ccc(OC)cc1 | 32.3% (inactive) | –
17 | COc1ccc(OCC(=O)Nc2ccncc2)cc1 | 1.1% (inactive) | –
18 | N#Cc1c(-c2ccccc2)nc(SCC(=O)Nc2ccccc2)[nH]c1=O | 22% (inactive) | –
19 | Oc1ccc(Br)cc1/C=N/n1c(-c2ccccc2)n[nH]c1=S | 6% (inactive) | –
20 | COc1cccc(NC(=O)N(C2CCCCC2)C(C)c2cccs2)c1 (stereo not drawn) | -4.1% (inactive) | –
21 | O=C(CC1Nc2cccc3cccc(c23)NC1=O)Nc1ccccc1 (stereo not drawn) | 57.7% (active) | –
22 | COc1cc(/C=C2\C(=N)N3N=C(S(=O)(=O)CC(C)C)SC3=NC2=O)ccc1OC(=O)c1ccco1 | 70.2% (active) | –
23 | CC1=NOC(=O)/C1=C/c1ccc(N(C)C)cc1 | -2.2% (inactive) | –
24 | CC(/C=C1\SC(=S)N(NS(=O)(=O)c2ccccc2)C1=O)=C\c1ccccc1 | 40.6% (inactive) | –
25 | O=Cc1c(Sc2ccccc2)nc2ccccn2c1=O | 2.6% (inactive) | –
26 | CC(C)N1CC=C2C(C#N)=C(N)C(C#N)(C#N)[C@H](c3ccoc3)[C@H]2C1 | 123% (active) | –
27 | O=C1C(=Cc2ccco2)C(=O)c2ccccc21 | 33.3% (inactive) | –
